Assay outcomes (PubChem)
Giardia killer – kills Giardia lamblia; Giardia lamblia trophozoite viability; activity change, % at 7.66 µM, hits read low; AID 540267; hit rate 0.15% among 340,000; in the data active = activity change below about -80%; inconclusive = between about -30% and that limit;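 also: parasites exposed to compound for two days anaerobically before the ATP read; % is scaled to controls: 0 for no effect and ±100 for the full control effect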
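Trophozoite viability was measured as ATP-dependent luminescence, read 15-30 min after reagent addition. Before that, parasites at 100 cells/well were exposed to compounds for 48 h, anaerobically, at 37 deg C.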
MCF10A rereplic – inducers of DNA re-replication in MCF 10A breast cells; MCF 10A DNA re-replication, Hoechst nuclear intensity, 48 h; Potency, µM (titrated, usually from 46.1 µM), without a hit: at the top dose activity, positive = re-replication, actives largely listed as activators; hit rate 2.9% among 350,000; AID 624296; also: potency is read from the fitted curve at half-maximal effect; % of control where 0% means no effect; nearly all actives have a fitted effect of over 50% in size
IL1B secr inh – inflammasome signaling inhibition, IL-1 beta readout; THP-1 LPS/ATP IL-1B secretion, AlphaLISA, 16 h; hits give low values; activity change, % at 57.5 µM; hit rate 4.7% among 360,000; AID 743279; in the data active = activity change below about -50%; inconclusive = mostly about -30% to -49%; also: % is scaled to controls: 0 for no effect and ±100 for the full control effect
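Secreted IL-1B measured by AlphaLISA bead assay after 16 h compound exposure of THP-1 cells; compounds (final up to 57.5 uM) added 1 h before LPS (250 ng/mL) and ATP (1.25 mM) stimulation; lower signal means less secretion.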
Vif-A3F inh – Vif-A3F binding inhibition; HeLa A3F-eYFP + Vif (tagged APOBEC3F with the HIV-1 protein that degrades it), YFP fluorescence increase; Potency, µM (top dose mostly 46.1 µM), for inactives: at the highest dose activity, negative = active; hit rate 0.2% among 390,000; AID 602313; also: potency is read from the fitted curve at half-maximal effect; % of control where 0% means no effect; nearly all actives have a fitted effect of over 65% in size
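HeLa cells stably expressing A3F-eYFP plus Vif, plated and incubated overnight at 37 deg C, then exposed to compounds overnight at 37 deg C. Blocked degradation read as raised yellow fluorescence (Ex 488/Em 500-530).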
SW480 rereplic – DNA re-replication induction in SW480 cells. SW480 DNA re-replication, Hoechst DNA content imaging, 48 h. Potency, µM (series often up to 46.1 µM), inactives show top-dose re-replication activation, most hits filed as activators. hit rate 1.8% among 340,000; also: potency is read from the fitted curve at half-maximal effect; % of control where 0% means no effect; nearly all actives have a fitted effect of over 55% in size
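First, 250 cells per well were seeded. Next, compound or vehicle (23 nL) was pinned in, plates sat 48 hr at 37 C. Finally Hoechst was added for 40 min before fluorescence scanning.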
Vif-A3G inh – blocks the Vif interaction with human APOBEC3G | hit rate 0.076% among 410,000 | HeLa A3G-eYFP + Vif (tagged APOBEC3G with the HIV-1 protein that degrades it), YFP fluorescence, overnight | Potency, µM (top dose mostly 46.1 µM), inactives show at the highest dose activity, negative = active, actives largely listed as inhibitors | AID 602310 | Q9HC16; also: potency is read from the fitted curve at half-maximal effect; % is scaled to controls: 0 for no effect and ±100 for the full control effect; nearly all actives have a fitted effect of over 60% in size
Target sequence (Q9HC16 whole entry, looked up): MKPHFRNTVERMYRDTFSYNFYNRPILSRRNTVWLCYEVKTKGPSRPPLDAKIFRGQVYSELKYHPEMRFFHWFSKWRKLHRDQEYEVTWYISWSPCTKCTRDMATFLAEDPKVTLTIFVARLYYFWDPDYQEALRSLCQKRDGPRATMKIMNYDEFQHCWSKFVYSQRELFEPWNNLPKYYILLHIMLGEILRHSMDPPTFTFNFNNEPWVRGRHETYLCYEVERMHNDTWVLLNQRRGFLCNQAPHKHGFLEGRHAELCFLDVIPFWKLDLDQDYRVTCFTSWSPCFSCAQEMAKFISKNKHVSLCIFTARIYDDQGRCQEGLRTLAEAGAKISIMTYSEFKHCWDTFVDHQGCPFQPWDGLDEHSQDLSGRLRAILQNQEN
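Read-out is eYFP fluorescence (Ex 488/Em 500-530) from Vif-expressing HeLa A3G-eYFP cells; more signal means A3G escaped Vif-mediated degradation. Cells plated overnight, compound pinned in, incubated overnight at 37 deg C.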
* = called active by the depositor; i = inactive; ? = inconclusive; . = no result given; ! = not active in a repeat; [ ] = dose if it differs, or a comment. This is a sample that favours compounds with a hit; in the whole collection about 6.9% have one here. Unless noted, calls follow the shape of the dose curve; as a rule, active = well fitted curve in the direction sought with a large enough effect; inconclusive = small, poorly fitted or top-dose-only effect, or another doubt; inactive = no such curve, though single readings can be large; an effect the other way counts as inactive or inconclusive.

SMILES | Giardia killer | MCF10A rereplic | IL1B secr inh | Vif-A3F inh | SW480 rereplic | Vif-A3G inh
N=C1SCC(=O)N1c1ncc(Cc2cccc(Cl)c2)s1 | 17.3 | 11.6µM* | -103.0* | ? | ? | -11.5%
NC(=O)c1nsc(C(=O)N(c2ccccc2)C(C(=O)NC2CCCC2)c2ccc3ncccc3c2)c1N (centres undefined) | -7.8 | 20.6µM* | 33.6 | -0.7% | 18.5% | ?
O=C1C2C3C=CC(CNS(=O)(=O)c4ccccc4)(O3)C2C(=O)N1c1ccc(Cl)cc1 (centres undefined) | 1.8 | ? | 6.5 | -18.9% | 11.6µM* | -1.8%
c1ccc(CNc2ncnc3c2oc2ccccc23)nc1 | 18.7 | 6.2% | 37.6 | 13.8% | -0.4% | 0.8%
O=C(Nc1ccccc1)c1nc(S(=O)(=O)Cc2ccccc2F)ncc1Cl | . | . | . | . | . | -11.9%
COc1cccc(/C=N/n2c(C)nc3ccccc32)c1OC | -11.8 | 11.2% | -13.1 | -2.3% | 2.2% | 4.2%
Cc1cc(C)c(Cn2c(C(O)c3ccccc3)nc3ccccc32)c(C)c1 (centres undefined) | . | . | . | 4.3% | . | ?
CC(C)(C)c1ccc(/C=C/C(=O)c2ccc(NC3=NCCCS3)cc2)cc1 | -5.5 | 18.4µM* | -100.3* | -10.2% | ? | -13.0%
O=C(CSc1ncc2c(n1)-c1ccccc1N(Cc1ccccc1)S2(=O)=O)Nc1ccccc1 | . | . | . | -6.2% | . | -1.8%
CCN(C(=O)COC(=O)/C=C/c1cccc(Br)c1)C1CCS(=O)(=O)C1 (centres undefined) | -7.2 | ? | i | 2.4% | ? | 2.3%
CC(=O)c1cccc(NC(=O)c2sc(-n3nc(C)c(CCC(C)C)c3C)nc2C)c1 | . | . | . | -0.3% | . | 3.4%
COCCNC(=S)N/N=C(\C)c1ccc2cc(OC)ccc2c1 | 7.5 | ? | -88.4* | -1.3% | ? | -13.8%
CNc1ccc(N=Nc2cccc3ncccc23)cc1 | -5.6 | 20.0% | -53.8* | 0.1% | -6.8% | -8.8%
Cc1cc(C)c2c3c(c(-c4ccccc4)n2n1)c(=O)n(C)c(=O)n3C | -15.1 | -4.3% | 30.9 | 12.8% | -12.9% | 1.9%
C=CCNC1=C2C[C@@H](C)C[C@H](OC)[C@H](O)[C@@H](C)/C=C(\C)[C@H](OC(N)=O)[C@@H](OC)/C=C\C=C(/C)C(=O)NC(=CC1=O)C2=O | . | 0.0668µM* | . | . | 2.9% | .
COc1ccc(CCCc2nnc(SCC(=O)Nc3ccc(C)cc3C)o2)cc1 | . | . | . | 2.4% | . | -0.5%
Cc1c(C)c2cc3c(c(C)c2oc1=O)OCN(CCc1ccccc1)C3 | . | . | . | 1.4% | . | 2.9%
CC(C)(C)c1ccc(S(=O)(=O)/C=C/C#N)cc1 | . | . | . | . | . | -10.9%
Cc1ccc(F)c(C2C3C=CCC(c4ccccc4)C3C(=O)N2Cc2ccccc2)c1 (centres undefined) | 0.1 | . | . | . | . | -11.8%
CCc1ccc(-n2nc3ccc(NC(=O)c4cc5ccccc5o4)cc3n2)cc1 | . | . | . | -1.6% | . | 3.9%
CCN(Cc1ccccc1)S(=O)(=O)c1cc(C(=O)Nc2cc(Cl)cc(Cl)c2)ccc1F | . | . | . | 0.3% | . | 10.8%
CSS(=O)(=O)c1cccc2cccnc12 | 5.8 | 18.4µM* | -7.8 | -0.5% | ? | -3.3%
Nc1c(Cl)ncnc1N/N=C/c1cccnc1 | -18.0 | 3.66µM* | . | 4.9% | -56.7% | -3.6%
Cc1ccc(/C=N/Nc2nc(C(C)(C)C)cs2)o1 | -5.9 | 9.2µM* | ? | 0.7% | -56.3% | -9.0%
Cc1ccc(-n2nnnc2Sc2ccc(S(=O)(=O)NCCN(C)C)cc2[N+](=O)[O-])cc1 | -6.1 | ? | -51.3* | -6.8% | 8.2µM* | -15.3%
SMILES | Giardia killer | MCF10A rereplic | IL1B secr inh | Vif-A3F inh | SW480 rereplic | Vif-A3G inh
COc1ccc(C(=O)Cn2nc(CNc3ccc(Br)cc3)[n+]3c2CCCCC3)cc1 | -7.1 | ? | -80.3* | 1.3% | 11.7% | -1.6%
CCn1c(=O)c2sccc2n2c(CCCC(=O)N3CCN(c4ccc(OC)cc4)CC3)nnc12 | . | . | . | 0.2% | . | -9.5%
COC(=O)c1cc2oc3ccccc3c2n1Cc1nc(-c2cccc(C)c2)oc1C | . | . | . | -1.2% | . | 2.3%
COc1cccc(-c2cn3c(n2)sc2cc(C(=O)NCCCc4ccccc4)ccc23)c1 | . | . | . | 1.4% | . | 1.3%
N=C1/C(=C/c2cccn2CCOc2ccccc2)C(=O)N=C2SC=C(c3ccccc3)N12 | 16.9 | 1.3µM* | -7.4 | 1.2% | 18.4µM* | -25.5%
CCOc1ccc(CCNC(=O)c2cc3c(s2)-c2ccccc2OC3)cc1OCC | . | . | . | 12.9% | . | -3.8%
COC(=O)c1c(C)[nH]c(C(=O)/C=C/c2cccc(Cl)c2)c1C | -4.5 | ? | -64.5* | 11.9% | 7.0% | -4.0%
Cc1ccc(S(=O)(=O)NCCSc2nnnn2-c2ccc(C(N)=O)cc2)cc1 | -1.3 | -13.5% | 5.5 | 0.6% | -7.9% | -0.9%
O=C/C=C/c1c(-c2ccccc2)cc2oc3ccccc3cc1-2 | -21.6 | 8.2µM* | -98.8* | -0.2% | ? | ?
Cc1cc2c(cc1S(=O)(=O)N1CCc3ccccc31)NC(=O)CO2 | -9.2 | 4.8% | -78.5* | 9.2% | 8.0% | -9.9%
COc1cc(/C=N/Nc2nncn2/N=C/c2ccc(O)c(OC)c2)ccc1O | 9.3 | -4.6% | 17.0 | 2.2% | -0.1% | -9.9%
CCOC(=O)c1ccc(-n2cccc2/C=C2\NC(=O)NC2=O)cc1 | 15.3 | 7.31µM* | . | -5.8% | 18.4µM* | -20.4%
Cn1c(/C(C#N)=C/c2cccc(O)c2)nc2ccccc21 | 16.3 | -6.5%[9.22 µM] | -61.5* | -2.9% | ? | -11.7%
CCOc1ccc(C2CC(=O)NC(NC(=O)c3cccc(Cl)c3)=N2)cc1 (centres undefined) | . | . | . | 0.8% | . | -8.3%
O=C(c1cnc(N2CCN(c3ncccn3)CC2)c2ccccc12)N1CCN(c2ncccn2)CC1 | -0.6 | ? | -53.8* | -0.8% | 3.9% | 0.1%
O=C(Nc1nc2ccc(F)cc2s1)c1nc(S(=O)(=O)Cc2ccccc2F)ncc1Cl | . | . | . | 1.0% | . | -25.0%
O=C(C1=C[C@H](c2csc3ccccc23)C[C@H](OCCCCO)O1)N1CCN(Cc2ccc3c(c2)OCO3)CC1 | 11.8 | ? | -54.2* | 5.4% | -24.5%[9.22 µM] | -7.4%
Cc1ncc(CO)c(/C=N/NC(=S)Nc2ccc(C(C)C)cc2)c1O | -3.1 | 20.4% | 165.7 | 0.1% | 2.91µM* | 2.9%
N#C/C(=C/c1ccccc1[N+](=O)[O-])c1nc(C2CC2)cs1 | ? | 13.1% | ? | -3.6% | 12.4% | -4.2%
